PubChem BioAssay (NCATS)
Inconclusive results are not listed. The source made the active and inactive calls. The call rests on the fitted dose curve; in most records, active means well fitted cell-killing curve with a large enough effect; inconclusive means small, poorly fitted or top-dose-only effect, or effect the other way; inactive means flat fitted curve, though single readings scatter.

What was measured:
Experiment in all cases: Primary qHTS to identify gynecologic anti-cancer compounds using libraries of approved drugs and bioactive compounds (AID 1345084); further: nearly all actives have a fitted effect of over 55% in size
Conditions in all cases: Gynecologic cancer cell panel viability, ATPlite luminescence, 48 h; series mostly up to 57.5 µM
[1] = system: PA-1
Procedure, shortened: (§1)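 48 h compound exposure at 37 C, 5% CO2; five-point qHTS. ATPlite luminescence readout of cell ATP.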

[2] = system: Tov-21-G
Procedure, shortened: as §1

[3] = system: Tov112D
Procedure, shortened: as §1
On the % scale 0 is the no-effect control and ±100 the full control effect.

CC/C=C/C=C/C1(C)OC(CC(CO)OC)=CC1=O (centres undefined)
inactive: Potency [1] | Potency [2] | Potency [3]

FC(F)(F)c1nnc2c(Sc3ccccc3)nc3ccc(Cl)cc3n12
inactive: Potency [1] | Potency [2] | Potency [3]

CC(C)c1ccc2c(c1)[C@H](O)CC1[C@@](C)(C(=O)O)CCC[C@]21C (some centres undefined)
inactive: Potency [1] | Potency [2] | Potency [3]

CC1(C)CC[C@]2(C(=O)O[C@@H]3O[C@H](CO[C@@H]4O[C@H](CO)[C@@H](O)[C@H](O)[C@H]4O)[C@@H](O)[C@H](O[C@@H]4O[C@H](CO)[C@@H](O)[C@H](O)[C@H]4O)[C@H]3O)[C@H](O)C[C@]3(C)C(=CCC4[C@@]5(C)CC[C@H](O[C@@H]6OC[C@@H](O)[C@H](O)[C@H]6O)[C@@](C)(C(=O)O)C5CC[C@]43C)[C@@H]2C1 (some centres undefined)
inactive: activity change, negative = cytotoxicity [1] 0.131% [at 11.6 µM] | activity change, negative = cytotoxicity [2] 3.95% [at 11.6 µM] | activity change, negative = cytotoxicity [3] -6.08% [at 11.6 µM]

CC1(C(=O)O)CCCC2(C)C3CCC4CC3(CCC12)CC4(O)CO (centres undefined)
inactive: Potency [1] | Potency [2] | Potency [3]

COC(=O)c1cc(OC)cc(OC)c1C(=O)c1c(OC)cc2c(c1O)C1CCC(O)C(C)(O2)O1 (centres undefined)
inactive: Potency [1] | Potency [2] | Potency [3]

CCCN(CCN1CCN(c2ccccc2OC)CC1)C1CCc2ncsc2C1 (centres undefined)
inactive: Potency [1] | Potency [2] | Potency [3]

C[C@]1(O)CC[C@@H]2C(C(=O)O)=CO[C@@H](O[C@@H]3O[C@H](COC(=O)/C=C/c4ccc(O)c(O)c4)[C@@H](O)[C@H](O)[C@H]3O)[C@@H]21
inactive: Potency [1] | Potency [2] | Potency [3]
